# HCMV antiviral – qHTS Assay for inhibitors of the human cytomegalovirus (HCMV) | HFF cells, HCMV-luciferase reporter, 72 h; hits give low values | activity change, negative = inhibition, % at 57.5 µM | hit rate 4.5% among 410,000; in the data active = activity change below about -60%; inconclusive = no clear call, values can overlap the other calls; inactive = above about -39%
#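 Cell-based, HFFs, 1000 cells/well, 16 h 37C; cpds in DMSO + HCMV-luc, MOI 1 PFU/cell; 72 h 37C; OneGlo luminescence after 5 min RT; norm. to buffer vs Salinomycin 10uM.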
# FMDV inh – High Throughput Screening for Foot and Mouth Disease Virus Antivirals. hit rate 1.2% among 410,000. Potency, µM (top dose mostly 57.9 µM), most hits filed as inhibitors. FMDV antiviral cell-based qHTS; calls by dose curve; tested in HEK293T cells; also: read-out not given here; nearly all actives have a fitted effect of over 45% in size
# Marburg entry inh – qHTS for inhibitors of binding or entry into cells for Marburg Virus | Potency, µM (doses to about 37.8 µM), actives largely listed as inhibitors | AID 540276, 2011 | hit rate 1.8% among 300,000 | Marburg virus pseudotyped entry inhibition, cell reporter; calls by dose curve; tested in HEK293 cells
# LASV entry inh – qHTS for Inhibitors of binding or entry into cells for Lassa Virus; Lassa virus pseudotype entry inhibition, cell reporter; Potency, µM (top dose mostly 37.9 µM), most hits filed as inhibitors; hit rate 1.2% among 300,000; AID 540256, 2011; calls by dose curve; tested in HEK293 cells; also: nearly all actives have a fitted effect of over 50% in size
# SARS PLP yeast – qHTS of Yeast-based Assay for SARS-CoV PLP; Potency, µM (doses to about 32.9 µM), usual class: activators; S. cerevisiae expressing SARS-CoV PLpro, growth rescue; hit rate 0.19% among 330,000; calls by dose curve; also: nearly all actives have a fitted effect of over 55% in size
# HCV inh – qHTS Assay for Inhibitors of Hepatitis C Virus (HCV). Potency, µM (highest dose often 41.8 µM), most hits filed as inhibitors. Huh7.5.1 HCVcc-Cre infection, luciferase reporter, 44 h. hit rate 3.4% among 340,000
#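 Infectious HCV cell culture screen: compound-treated cells (1,000/well, pre-plated 4 h) are infected with HCVcc-Cre at roughly 0.5 moi and grown 44 h. Infection is quantified by luciferase signal after 15 min substrate incubation at room temperature.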
# HCV confirm – qHTS Assay for Inhibitors of Hepatitis C Virus (HCV): Confirmation Assay for Cherry-picked Compounds | shares compounds with HCV inh | HCVcc-Cre infectious virus cell assay, luciferase, inhibition | Potency, µM (top dose mostly 41.8 µM), hits mostly inhibitors | hit rate 78% among 640 | AID 720575, 2013; also: nearly all actives have a fitted effect of over 80% in size
# HCV host tox – qHTS Assay for Inhibitors of Hepatitis C Virus (HCV): Cytotoxicity Counterscreen for Cherry-picked Compounds | shares compounds with HCV inh | HCV host cell line cytotoxicity counterscreen | Potency, µM (series often up to 41.8 µM), most hits filed as inhibitors | hit rate 22% among 640;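 also: 44 h compound exposure; nearly all actives have a fitted effect of over 55% in size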
# A number is an active result; . = inactive; ? = inconclusive; / = no result shown; [ ] = remark or other dose. Compounds with a hit are over-represented: about 8% of the library has one in this group of screens. Unless noted, calls follow the shape of the dose curve; as a rule, active = well fitted curve in the direction sought with a large enough effect; inconclusive = small, poorly fitted or top-dose-only effect, or another doubt; inactive = no such curve, though single readings can be large; an effect the other way counts as inactive or inconclusive.
SMILES,HCMV antiviral,FMDV inh,Marburg entry inh,LASV entry inh,SARS PLP yeast,HCV inh,HCV confirm,HCV host tox
O=C(NCCCN1CCOCC1)NC12CC3CC(CC(C3)C1)C2,.,.,.,.,.,.,/,/
O=C(c1cnc2n(c1=O)CCS2)N1CCCc2ccccc21,.,.,.,.,.,.,/,/
COc1ccc(N(CC(=O)Nc2c(C)n(C)n(-c3ccccc3)c2=O)S(=O)(=O)c2ccc(F)cc2)cc1,?,.,.,.,.,.,/,/
Cc1ccc(CN(Cc2ccccc2)C(=S)Nc2ccccc2C)o1,.,.,.,?,.,3.2µM,.,.
CC(=O)c1cccc(NC(=O)NC2CC3CCCC(C2)N3CC(C)C)c1 (centres undefined),.,.,?,.,.,.,/,/
Fc1ccc(C(c2nnnn2Cc2cccs2)N2CCN(C3CCCC3)CC2)cc1 (centres undefined),.,?,?,?,.,?,.,.
CS(=O)c1nc(-c2ccc(Br)cc2)cc(-c2ccccc2)c1C#N (centres undefined),-98.5,/,?,?,.,5.01µM,?,?
COC(=O)c1c(NC(=O)c2ccn(C)n2)sc2c1CCC2,.,.,/,/,.,2.8µM,0.89µM,.
CCOc1ccc(NC(=O)c2cnc(N3CCCC3)nc2C)cc1,.,.,/,.,/,/,/,/
O=C(Nc1cc(Br)ccc1O)c1cnn2c(C(F)F)cc(C3CC3)nc12,.,.,?,?,.,?,7.05µM,.
CN(Cc1ccc(F)cc1)S(=O)(=O)c1nnc(NC(=O)c2ccccc2Cl)s1,?,.,/,.,/,/,/,/
Cc1c(C(=O)NCC2COc3ccccc3O2)oc2ccc(S(=O)(=O)N3CCOCC3)cc12 (centres undefined),.,?,?,?,.,5.6µM,18µM,.
CCOC(=O)Nc1ccc(OC)c([N+](=O)[O-])c1,.,.,.,.,.,.,/,/
Nc1ccccc1C#Cc1ccc([N+](=O)[O-])cc1,.,.,?,?,/,?,1.77µM,.
CCOc1ccccc1NC(=O)CSc1nnc(Cc2ccc(OC)cc2)c(=O)n1N,.,.,.,.,.,?,7.91µM,.
CCc1ccc2nc3nc(C)cc(C)c3c(N)c2c1,.,/,?,?,.,?,/,/
C=C(NC(=O)C(=C)NC(=O)c1csc(C2=NC3c4csc(n4)C4NC(=O)c5csc(n5)C(C(C)(O)C(C)O)NC(=O)C5CSC(=N5)/C(=C/C)NC(=O)C(C(C)O)NC(=O)c5csc(n5)C3(CC2)NC(=O)C(C)NC(=O)C(=C)NC(=O)C(=C)NC(=O)C(C(C)C)NC2C=Cc3c(C(C)O)cc(nc3C2O)C(=O)OC4C)n1)C(N)=O (centres undefined),-98,?,4µM,6.3µM,/,4µM,2.5µM,3.1µM
COC(=O)[C@@]1(Cc2ccccc2)[C@H]2C(=O)N(C)C(=O)[C@H]2[C@H]2CN=C(SCc3ccccc3)N21,.,.,/,/,.,?,/,/
Cc1cc(C)c(C(=O)/C=C/c2ccco2)c(=O)[nH]1,.,.,.,.,.,.,/,/
CCOC(=O)N1CCN(C(=O)CSCC(=O)Nc2nc(-c3ccc4c(c3)OCO4)cs2)CC1,/,?,?,.,.,?,16µM,.
O=C(C[C@@H]1C/C=C\C[C@@H](NC(=O)OCC2c3ccccc3-c3ccccc32)C(=O)OCCNC1=O)N[C@@H](CO)Cc1ccccc1,.,.,/,/,.,1.8µM,?,.
CC(=O)N(C)c1ccc(OCC(O)Cn2c3ccc(Cl)cc3c3cc(Cl)ccc32)cc1 (centres undefined),/,?,11µM,?,.,0.89µM,4µM,28µM
Oc1ccccc1-c1nc(NCc2cccnc2)c2ccccc2n1,.,.,/,/,.,5.62µM,12.5µM,.
CCSc1nn(CC(=O)Nc2cccc(Cl)c2)c(N)c1S(=O)(=O)c1ccc(OC)cc1,.,.,/,.,/,/,/,/
CCn1c(=NC(=O)C2COc3ccccc3O2)sc2c(C)ccc(OC)c21 (centres undefined),?,?,/,/,.,?,13µM,.
SMILES,HCMV antiviral,FMDV inh,Marburg entry inh,LASV entry inh,SARS PLP yeast,HCV inh,HCV confirm,HCV host tox
Cn1c(=O)c2c(nc(SCC(=O)NCc3ccc4c(c3)OCO4)n2Cc2ccccc2)n(C)c1=O,.,.,.,.,.,.,?,.
CN(C)CCNC(=O)c1ccc(COc2ccc(Cl)cc2Cl)cc1,.,.,8.2µM,?,.,7.94µM,15.8µM,.
CCc1ccc(NC(=O)CSc2nc3n[nH]c(C)c3c(=N)n2-c2cccc(OC)c2)cc1,.,.,?,?,.,7.1µM,14µM,.
COc1ccc(OC)c(-c2cc(C(=O)Nc3cnn(Cc4ccc(Cl)cc4Cl)c3)no2)c1,.,.,.,.,/,/,/,/
CCOC(=O)c1cnc2ccc(C)cc2c1Sc1ccccc1,?,.,.,.,.,?,/,/
COc1ccc(C2CC(c3ccccc3)=NN2C(=O)COC(=O)c2cccc(O)c2)cc1 (centres undefined),.,.,?,.,.,?,/,/
O=S(=O)(c1ccccc1)N(C[C@@H](O)CN1CCCCC1)c1ccccc1,/,/,.,/,/,/,/,/
Cn1c(=O)c2c(nc(SCC(=O)NCc3ccc4c(c3)OCO4)n2Cc2ccc(F)cc2)n(C)c1=O,.,.,.,.,.,?,14µM,.
CCN(Cc1nc(-c2ccc(OC)cc2)no1)C(=O)c1ccoc1C,.,.,?,.,.,.,/,/
CCNC(=S)N/N=C(\C)c1ccc(N2CCOCC2)cc1,.,.,.,?,.,?,/,/
Cc1ccc(S(=O)(=O)/N=C(/Nc2c(C)cccc2C)c2ccccc2)cc1,.,.,/,/,.,.,/,/
COc1ccc(Cn2cnc3c(NS(C)(=O)=O)c(C)c(C)cc32)cc1,.,?,.,.,.,3.2µM,0.011µM,.
COc1ccc(-c2nc(CN3CCN(c4ncnc5ccccc45)CC3)c(C)o2)c(OC)c1,-81.9,20µM,14.6µM,?,.,5.01µM,4.99µM,7.91µM
CNc1nc(N/N=C/c2cc3c(cc2[N+](=O)[O-])OCO3)nc(Nc2ccccc2)n1,-99.5,?,16.4µM,?,.,1µM,14.1µM,31.5µM
